For eight compounds, growth results are on record in PubChem BioAssay (NCI).

Several values for one entry are separate records, joined by “and”; a condition that tells them apart may be missing. Equal entries are not always repeated. Compounds without any hit were thinned out: in the full panel of roughly 83,000, 20% have a hit.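 Step 1: grow cells in 96-well plates. Step 2: add test compound at a single concentration. Step 3: incubate 48 h. Step 4: record percent growth.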 Activity calls are given as the source filed them. The calls were made as follows: active = growth percent below 10; inactive = the rest.

Some test systems named below: HCT-15 colon; HT29 colon; SNB-75 CNS; SNB-19 CNS; U251 CNS; PC-3 prostate; SK-MEL-5 melanoma; UACC-62 melanoma; LOX IMVI melanoma; SK-MEL-28 melanoma; SK-MEL-2 melanoma; EKVX NSCLC; SN12C renal; UO-31 renal; TK-10 renal; ACHN renal; CAKI-1 renal; A498 renal; CCRF-CEM leukemia; MOLT-4 leukemia.
Assay in all cases: NCI-60 one-dose screen, 48 h (100 = growth as untreated, 0 = no growth, -100 = all killed)
Common to all, as to conditions: 10 µM unless noted

For the compound `Cc1ccc2c(n1)C(=O)C(Cl)=C(Nc1cc(C(F)(F)F)cc(C(F)(F)F)c1)C2=O`, the growth in the experiment on HCT-15 colon was 6.82% (active); in the experiment on HT29 colon, 102% (inactive); with SNB-75 CNS, 98.3% (inactive); in the experiment on SNB-19 CNS, 90.6% (inactive); in the experiment on U251 CNS, 85.2% (inactive); in the experiment on PC-3 prostate, 80.5% (inactive). The growth in the experiment on SK-MEL-5 melanoma was 77% (inactive); in the experiment with UACC-62 melanoma it was 79.9% (inactive); in the experiment on LOX IMVI melanoma, 66.2% (inactive); in the experiment on SK-MEL-28 melanoma, 88.7% (inactive); in the experiment on SK-MEL-2 melanoma it was 74.5% (inactive); with EKVX NSCLC, 78% (inactive). In addition, the growth in the experiment on SN12C renal was 92.1% (inactive); in the experiment with UO-31 renal, 9.71% (active); with TK-10 renal, 106% (inactive); in the experiment on ACHN renal it was -64.9% (active); in the experiment on CAKI-1 renal it was 81.4% (inactive); with A498 renal, 80.4% (inactive). Besides, the growth was 4.75% (active) in the experiment with CCRF-CEM leukemia and 9.31% (active) with MOLT-4 leukemia.

For `CCCCCCCCCC(=O)NC(C)(C)C(=O)N1CCC[C@H]1C(=O)N[C@@H](CC(C)C)C(=O)N[C@@](C)(CC)C(=O)N[C@@H](CCC(N)=O)C(=O)N[C@H](CCC(N)=O)C(=O)NC(C)(C)C(=O)NC(C)(C)C(=O)N[C@@H](CCC(N)=O)C(=O)N[C@H](CC(C)C)C(=O)N[C@H](CO)CC(C)C`, the growth in the experiment with HCT-15 colon was -79.6% (active) and 23.1% (inactive); with HT29 colon, -51.5% (active) and -46.3% (active); in the experiment on SNB-75 CNS, -66.3% (active) and -94% (active); in the experiment with SNB-19 CNS, -96.3% (active) and -99% (active); in the experiment with U251 CNS, -92% (active) and -81.5% (active); in the experiment on PC-3 prostate, -94.1% (active) and -55.4% (active). Further, the growth with SK-MEL-5 melanoma was -96.7% (active) and -93.7% (active); with UACC-62 melanoma, -96.7% (active) and -91.7% (active); in the experiment on LOX IMVI melanoma, -91.5% (active) and -88.4% (active); in the experiment with SK-MEL-28 melanoma it was -97.9% (active) and -99.9% (active); with SK-MEL-2 melanoma it was -86.8% (active) and -74.3% (active); in the experiment on EKVX NSCLC, -87.8% (active) and -64.6% (active). In addition, the growth with SN12C renal was -86.4% (active) and -84.1% (active); in the experiment with UO-31 renal it was -94% (active) and 26.4% (inactive); in the experiment with TK-10 renal, -70.9% (active) and 14.9% (inactive); with ACHN renal, -85.3% (active) and 18.4% (inactive); in the experiment on CAKI-1 renal, -67.5% (active) and 5.79% (active); with A498 renal, -91.3% (active) and -31.5% (active). In addition, the growth in the experiment with CCRF-CEM leukemia is -72% (active) and -39.7% (active); in the experiment with MOLT-4 leukemia, -81.5% (active) and -26.1% (active).

For `O=C(CCCCCCN1CC(=O)N2[C@@H](c3cccs3)c3[nH]c4ccccc4c3C[C@H]2C1=O)NO`, the growth in the experiment with HCT-15 colon is 96.1% (inactive); with HT29 colon it was 78.9% (inactive); in the experiment on SNB-75 CNS, 73% (inactive); with SNB-19 CNS, 78.1% (inactive); in the experiment on U251 CNS it was 76.5% (inactive); in the experiment with PC-3 prostate it was 86.2% (inactive). The growth with SK-MEL-5 melanoma is 74.8% (inactive); in the experiment with UACC-62 melanoma it was 5.39% (active); in the experiment on LOX IMVI melanoma, 68.4% (inactive); in the experiment on SK-MEL-28 melanoma it was 70.2% (inactive); in the experiment on SK-MEL-2 melanoma, 77.8% (inactive); with EKVX NSCLC, 92.2% (inactive). For the same compound, the growth in the experiment with SN12C renal is 93.8% (inactive); in the experiment with UO-31 renal it was 82.7% (inactive); in the experiment with TK-10 renal it was 85.5% (inactive); with ACHN renal it was 96.7% (inactive); in the experiment on CAKI-1 renal it was 88.5% (inactive); in the experiment with A498 renal, 87.3% (inactive). Besides, the values for the growth in the experiment with CCRF-CEM leukemia and with MOLT-4 leukemia were 24.2% (inactive) and 19.3% (inactive), respectively.

Turning to `CC(=O)N1N=C(c2cc3ccccc3oc2=O)CC1c1cn(-c2ccccc2)nc1-c1ccc(C)cc1` (stereo not given), the growth was 103% (inactive) in the experiment with HCT-15 colon; 108% (inactive) with HT29 colon; 90.7% (inactive) in the experiment with SNB-75 CNS; 96% (inactive) in the experiment with SNB-19 CNS; 104% (inactive) in the experiment with U251 CNS; 93% (inactive) with PC-3 prostate. In addition, the growth in the experiment with SK-MEL-5 melanoma was 101% (inactive); in the experiment with UACC-62 melanoma, 95.2% (inactive); in the experiment with LOX IMVI melanoma it was 95.7% (inactive); in the experiment with SK-MEL-28 melanoma, 106% (inactive); with SK-MEL-2 melanoma, 108% (inactive); with EKVX NSCLC, 98.3% (inactive). Moreover, the growth in the experiment on SN12C renal was 98.8% (inactive); in the experiment with UO-31 renal it was 83.2% (inactive); in the experiment on TK-10 renal, 105% (inactive); in the experiment with ACHN renal it was 97.8% (inactive); in the experiment with CAKI-1 renal, 92% (inactive); in the experiment on A498 renal it was 101% (inactive). Besides, the growth is 102% (inactive) in the experiment with CCRF-CEM leukemia and 108% (inactive) in the experiment with MOLT-4 leukemia.

Consider `CC1CCN(CC(=O)Nn2c(COc3ccccc3)nc3ccccc3c2=O)CC1`, for which the growth was 56% (inactive) with HCT-15 colon; 73.1% (inactive) in the experiment with HT29 colon; 72.6% (inactive) in the experiment with SNB-75 CNS; 86.4% (inactive) in the experiment on SNB-19 CNS; 81.4% (inactive) in the experiment with U251 CNS; 94.3% (inactive) with PC-3 prostate. The growth in the experiment with SK-MEL-5 melanoma is 82.9% (inactive); in the experiment with UACC-62 melanoma it was 69.3% (inactive); in the experiment with LOX IMVI melanoma, 85.3% (inactive); with SK-MEL-28 melanoma it was 92.8% (inactive); in the experiment with SK-MEL-2 melanoma, 87.2% (inactive); with EKVX NSCLC it was 86.1% (inactive). Moreover, the growth with SN12C renal is 96.3% (inactive); in the experiment on UO-31 renal it was 70.7% (inactive); with TK-10 renal, 125% (inactive); with ACHN renal, 102% (inactive); with CAKI-1 renal it was 71.2% (inactive); with A498 renal, 81.8% (inactive). In addition, the growth in the experiment with CCRF-CEM leukemia was 89.4% (inactive); with MOLT-4 leukemia, 88.1% (inactive).

Turning to `C#CCOc1ccccc1C(OC(=O)c1ccccc1)C(=O)NC(C)(C)C(C)(C)C` (stereo not given), the growth is 78.3% (inactive) in the experiment with HCT-15 colon; 74.6% (inactive) in the experiment on HT29 colon; 71.4% (inactive) with SNB-75 CNS; 95.1% (inactive) with SNB-19 CNS; 87.1% (inactive) in the experiment on U251 CNS; 60.7% (inactive) with PC-3 prostate. Moreover, the growth in the experiment on SK-MEL-5 melanoma was 80.8% (inactive); in the experiment with UACC-62 melanoma it was 66.9% (inactive); with LOX IMVI melanoma it was 91.6% (inactive); with SK-MEL-28 melanoma, 101% (inactive); in the experiment with SK-MEL-2 melanoma, 90.6% (inactive); with EKVX NSCLC, 75.3% (inactive). Besides, the growth was 95.7% (inactive) in the experiment with SN12C renal; 62.7% (inactive) in the experiment with UO-31 renal; 101% (inactive) with TK-10 renal; 97.2% (inactive) in the experiment on ACHN renal; 63.5% (inactive) in the experiment on CAKI-1 renal; 120% (inactive) in the experiment on A498 renal. Moreover, the growth in the experiment on CCRF-CEM leukemia is 79.5% (inactive); in the experiment with MOLT-4 leukemia, 40.6% (inactive).

Turning to `C#C[C@]1(O)CC[C@H]2[C@@H]3CC=C4c5sc(Nc6cc(C)cc(C)c6)nc5CC[C@]4(C)[C@H]3CC[C@@]21C`, the growth in the experiment with HCT-15 colon was -37.1% (active); in the experiment with HT29 colon it was 0.349% (active); with SNB-75 CNS, 10.2% (inactive); in the experiment on SNB-19 CNS it was 14.8% (inactive); with U251 CNS it was 8.96% (active); with PC-3 prostate, -8.26% (active). The growth in the experiment with SK-MEL-5 melanoma was -42.5% (active); with UACC-62 melanoma, -16.4% (active); with LOX IMVI melanoma, -68.3% (active); in the experiment on SK-MEL-28 melanoma it was -37.9% (active); in the experiment on SK-MEL-2 melanoma it was 14% (inactive); with EKVX NSCLC it was -3.54% (active). Moreover, the growth is 51.4% (inactive) with SN12C renal; 8.23% (active) with UO-31 renal; 62.8% (inactive) in the experiment on TK-10 renal; 34.3% (inactive) in the experiment with ACHN renal; 11% (inactive) in the experiment on CAKI-1 renal; -3.87% (active) in the experiment with A498 renal. The growth in the experiment with CCRF-CEM leukemia is 10.7% (inactive); in the experiment on MOLT-4 leukemia it was 0.923% (active).

For the compound `C[C@H]1OCC2(CCN(c3cnc(C(=O)Nc4cc(F)cc5cccnc45)cn3)CC2)[C@H]1N`, the growth in the experiment on HCT-15 colon was 14.5% (inactive); in the experiment with HT29 colon, 30.3% (inactive); in the experiment with SNB-75 CNS, 62.9% (inactive); in the experiment with SNB-19 CNS, 73.5% (inactive); in the experiment with U251 CNS, 66.3% (inactive); in the experiment on PC-3 prostate, 50.8% (inactive). The growth in the experiment with SK-MEL-5 melanoma is 93.2% (inactive); with UACC-62 melanoma, 31.7% (inactive); in the experiment on LOX IMVI melanoma, 33.2% (inactive); with SK-MEL-28 melanoma it was 61.4% (inactive); with SK-MEL-2 melanoma it was 101% (inactive); in the experiment with EKVX NSCLC, 77.2% (inactive). Moreover, the growth is 46.5% (inactive) with SN12C renal; 38.9% (inactive) in the experiment on UO-31 renal; 82.2% (inactive) with TK-10 renal; 33.7% (inactive) in the experiment on ACHN renal; 40.9% (inactive) with CAKI-1 renal; 65.2% (inactive) with A498 renal. Further, the growth with CCRF-CEM leukemia is 15.6% (inactive); in the experiment on MOLT-4 leukemia it was 16.8% (inactive).
